HttQ103 aggreg – inhibitors of mutant huntingtin aggregate formation in PC12 cells. Potency, µM (top dose mostly 46.1 µM), for inactives: at the top dose activity change, negative = inhibition, actives largely listed as inhibitors. AID 1688. PC12 HttQ103-GFP aggregates, Acumen cytometry, 40 h. actives 1.1% (n = 220,000); further: on the % scale 0 is the no-effect control and ±100 the full control effect; nearly all actives have a fitted effect of over 60% in size
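Using laser scanning cytometry, GFP-positive aggregates were counted after lysis of PC12 cells induced with 100 nM tebufenozide to express HTT exon 1 Q103–GFP. Compounds were tested in titration.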
ERK EGF block – blocks ERK signaling stimulated by EGF. HEK293-V1b, EGF-stimulated phospho-ERK AlphaScreen. Potency, µM (highest dose often 11.5 µM), without a hit: top-dose activity change, negative = inhibition, hits mostly inhibitors. actives 0.41% (n = 130,000). AID 1454;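 further: plate controls were stimulated vehicle wells for no effect and unstimulated vehicle basal for full effect; nearly all actives have a fitted effect of over 55% in size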
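In this qHTS, HEK293 cells with stable type-1 vasopressin (V1b) receptor were exposed to compound at 37C for 30 min, stimulated 5 min with EGF at 25 nM, lysed, and probed for phospho-ERK by AlphaScreen.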
HTT ATP protect – cytoprotection in Huntington HTT-Q103 PC12 cell model; PC12 HTT-Q103 induced, cytoprotection, ATP luminescence, 40 h; Potency, µM (highest dose often 56.4 µM), inactives show cytoprotection (ATP increase), most hits filed as activators; actives 0.14% (n = 230,000); further: % of control where 0% means no effect; nearly all actives have a fitted effect of over 45% in size
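Stable PC12 Q103-GFP cells in serum-supplemented, phenol red-free DMEM; induction by tebufenozide at 100 nM final; compound dose series; cell viability quantified luminescently from ATP.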
Active calls of the source: *; ? = inconclusive; . = no result given; ! = not active in a repeat; [ ] = dose if it differs, or a comment. Hits are enriched below; roughly 1.4% of the tested compounds scored in any of these assays. The call rests on the fitted dose curve; in most records, active means well fitted curve in the direction sought with a large enough effect; inconclusive means small, poorly fitted or top-dose-only effect, or another doubt; inactive means no such curve, though single readings can be large; an effect the other way counts as inactive or inconclusive. Potency means the concentration at half of the fitted maximal effect.

SMILES | HttQ103 aggreg | ERK EGF block | HTT ATP protect
CC(=O)N1CCN(c2ccc(NC(=O)c3ccc(N4CCCC4)c([N+](=O)[O-])c3)cc2Cl)CC1 | -5% | . | -7%[10 µM]
CCCCc1c(CCC)c(=N)c2ccccc2n1C | 8.9µM* | . | -4%[10 µM]
O=C(N/N=C(\c1ccccc1)c1ccccn1)c1cccc([N+](=O)[O-])c1 | 6.3µM* | -3% | -139%
NCCC[C@@H](CC(=O)N[C@@H]1CCCC[C@H]1C(=O)N[C@H](CC(=O)N[C@@H](CCC(=O)O)CC(=O)O)Cc1ccccc1)NC(=O)C[C@H](Cc1ccccc1)NC(=O)[C@@H]1CCCC[C@H]1N | . | -6% | -18%[1.9 µM]
CCc1cccc(CC)c1NC(=S)NC(C)c1ccccc1 (configuration not stated) | ? | 1% | -9%[10 µM]
Cc1ccc(N=Nc2c(C)[nH]n(-c3ccccc3)c2=O)c(C)c1 | -13%[9.22 µM] | 2% | -12%[10 µM]
O=C(CCc1ccccc1)NNC(=O)Cc1ccccc1 | 2%[9.22 µM] | -1% | 28%[10 µM]
Brc1ccccc1-c1nnc2sc(-c3ccc4c(c3)OCCO4)nn12 | 25µM* | . | -72%
C[C@H]1[C@H]2CC[C@H]3[C@@H]4CC=C5C[C@@H](N(C)C)CC[C@]5(C)[C@H]4CC[C@]23CN1C | . | -9% | 11%
CCCCc1nc2ccn(CC(=O)N(C)C)c(=O)c2n1Cc1ccc(-c2ccccc2-c2nn[nH]n2)cc1 | . | . | -69%
O=C1CC(Sc2nnnn2-c2ccccc2)C(=O)N1c1cccc(Cl)c1 (configuration not stated) | 22µM* | . | 26%[10 µM]
CN1CCN(CCC(=O)N/N=C/c2ccccc2F)CC1 | -8%[9.22 µM] | -8%[57.5 µM] | 16%[10 µM]
Cn1c(=O)c2c(-c3ccncc3)c3c(nc2n(C)c1=O)-c1ccccc1C3=O | . | . | -17%[10 µM]
COc1ccc2nc(N=Nc3ccc(O)c4ccccc34)sc2c1 | ? | 7.1µM* | 15%[10 µM]
C=CCN=c1scc(-c2ccc3c(c2)NC(=O)CO3)n1/N=C(\C)c1ccccn1 | 5µM* | ? | -53%[10 µM]
Oc1ccc(Nc2ncnc3scc(-c4ccccc4)c23)cc1 | ? | 22µM* | -8%[10 µM]
C=CC(=O)OCCCCCCOC(=O)C=C | . | . | 18%
Cc1cccc2sc(NC(=O)CN(C)S(=O)(=O)c3ccc(Br)s3)nc12 | ? | . | -3%
CO[C@@H]1COC(=O)CC=C[C@@H](C)[C@@H]2C=C[C@@H](O)[C@@H](COC(=O)C/C=C\[C@H]1C)O2 | . | . | -10%[10 µM]
OCCNCCCOc1cccc(Cl)c1Cl | . | -6% | -73%
Cc1ccc(OCCN2CCN(c3ncnc4sc(C)c(C)c34)CC2)cc1 | 2.5µM* | . | -28%
COc1ccc(N=C2SCC(=O)N2c2ccc(OC)cc2)cc1 | -3%[9.22 µM] | . | 10%
COCCn1c(=O)c(-c2ccc(F)cc2)nc2cnc(OC)nc21 | . | . | -89%
C/C(=N\Nc1ncc(Cl)cc1Cl)c1ccc(N2CCOCC2)cc1 | 6% | -8% | -41%
Cc1cc2nc(C)c(Cc3ccccc3)c(=O)n2[nH]1 | -14% | . | -7%
SMILES | HttQ103 aggreg | ERK EGF block | HTT ATP protect
Cc1nnc(SCC(=O)Nc2nsc(-c3ccccc3)n2)s1 | 13µM* | . | -3%[0.074 µM]
COc1ccccc1CNc1cc(-c2cccc(C#N)c2)ncn1 | . | . | -16%
CCOC(=O)C1=C(C)N=C2SC(C)C(=O)N2C1c1cccc(F)c1 (configuration not stated) | 5% | . | 25µM*
CCN(CC)c1ccc2c(c1)oc(=O)c1c(Cl)cc(=O)oc12 | 13µM* | . | -40%
O=C(CN1C(=O)c2cccc3cccc(c23)C1=O)N1CCN(Cc2ccc3c(c2)OCO3)CC1 | 18µM* | . | 20%[10 µM]
Cc1noc(C)c1-c1nc(Nc2ccncc2)c2ccccc2n1 | . | 30% | 10%
N#CCSc1nc(Nc2ccc3c(c2)OCO3)c2ccccc2n1 | 25µM* | . | -36%
Cc1ccccc1NC(=O)Nc1ccc(C(F)(F)F)cc1 | 11µM* | 0% | -49%
Cc1ccccc1C(=O)NNC(=S)Nc1cccc(C(F)(F)F)c1 | 19% | 5% | .
CC(C)Cc1csc(NC(=O)c2ccccc2Cl)c1C(=O)O | 2% | 1% | -15%[10 µM]
COc1ccc(OCc2nn3c(Cn4cnc5ccccc54)nnc3s2)cc1 | 25µM* | . | -31%
COc1ccc2c(c1)O[C@@H](c1cccc(C(F)(F)F)c1)[C@H](OC(=O)N[C@H](C)C1CCCCC1)C2=O | . | 0% | -6%
Cc1ccc(S(=O)(=O)O[C@H]2C[C@@H](C(C)(C)C)CC[C@@H]2c2ccccc2)cc1 | . | . | 10%[10 µM]
NCCO/C=C/[C@H](N)C(=O)O | 38% | . | -16%
COC(=O)[C@@]1(Cc2ccccc2)[C@H]2c3cc(C(=O)N4CCCC4)n(Cc4ccc(C(F)(F)F)nc4)c3C[C@H]2CN1C(=O)c1ccccc1 | . | -1% | -31%
COc1cccc(C(=O)N2CCN(C(=O)c3cccc4ccccc34)CC2)c1OC | ? | . | -2%
COc1ccc(-c2cnnc(N/N=C/c3ccc(O)c(O)c3)n2)cc1 | 11µM* | ? | -59%[10 µM]
O=c1c(-c2cc(F)cc(F)c2)nc2cncnc2n1-c1ccccc1 | . | . | -69%
CC(C)NC(=O)c1sc2nc3c(c(-c4cccs4)c2c1N)CN(C)CC3 | 14% | . | -3%
Cn1nc(CC(=O)Nc2ccc(N3CCN(C(=O)OC(C)(C)C)CC3)cc2)c2ccccc2c1=O | 4µM* | -8% | 32%[10 µM]
Cc1cc(C(=O)Nc2ccc(C)c(S(=O)(=O)N3CCOCC3)c2)c(C)o1 | -7% | -7% | .
O=C(NCc1ccc2c(c1)OCO2)c1ccc(CSCc2ccccc2Cl)o1 | -10% | -2% | 18%[10 µM]
C=C(C(=O)O)[C@@H]1CC[C@@]2(C)CCC[C@](C)(O)[C@@H]2C1 | . | -9% | -21%
C[C@@H]1CNCCN1S(=O)(=O)c1cccc2cnccc12 | . | -12% | 13µM*!
Cc1sc2nc(CN3CCCC3)nc(Cl)c2c1C | 13µM* | 2% | 18%[10 µM]
SMILES | HttQ103 aggreg | ERK EGF block | HTT ATP protect
CN(C)c1ccc(-c2cccc(C3CC=CC4C3C(=O)N(Cc3ccccc3)C4c3ccc(C(F)(F)F)cc3)c2)cc1 (configuration not stated) | -33%[9.22 µM] | ? | -48%[10 µM]
COc1ccc(N2CCC(CNC(=O)Nc3cccc(OC)c3)C2)cc1 (configuration not stated) | 3% | . | -12%
Cc1ccc(-n2c(-c3ccc(Br)cc3)c[n+]3c2CCc2ccc4cccnc4c2-3)cc1 | 1.8µM* | . | -111%
COc1ccc2c(c1O)C(=O)c1ccccc1C2=O | -6%[9.22 µM] | -8%[57.5 µM] | -16%[10 µM]
C[C@@H](C(=O)Nc1ccc2ccccc2c1)[C@@H]1C[C@@]1(C)[C@@H](NC(=O)Oc1ccc(F)cc1)c1ccccc1 | . | 13% | -8%
COCCCN1C(=O)CS/C1=N\S(=O)(=O)c1ccccc1 | 20%[9.22 µM] | -3%[57.5 µM] | 25%[10 µM]
Cc1ccc(CNc2ncnc3cc(Cl)ccc23)o1 | 13µM* | . | -10%
O=c1[nH]nnc2sc3c(c12)CCCC3 | 11µM* | -1% | 7%[10 µM]
COc1ccc(Nc2ncnc3ccccc23)cc1 | 11µM* | . | 1%

Compound activity as filed in PubChem.
